58 compounds from the antibiotic and cytotoxicity screens of Wong et al. (2023) can be followed below.

Among all 39,000 compounds or so, about 1,500 (3.8%) were called active. What follows is part of a selection rich in actives, with near analogues and random picks from the rest.

This test has as its system HSkMC (human skeletal muscle cells). Briefly: cytotoxicity call (relative viability < 0.9). To be noted: 10 µM.
As to `CC(C)CC#Cc1ccc2c(c1)O[C@@H](CN(C)S(=O)(=O)c1cccc(F)c1)[C@@H](C)CN([C@@H](C)CO)S2(=O)=O`, the cytotoxicity call is “inactive”. Consider `C[C@H](CO)N1C[C@H](C)[C@@H](CN(C)Cc2ccc(C(=O)O)cc2)Oc2c(NS(=O)(=O)c3cn(C)cn3)cccc2C1=O`, for which the cytotoxicity call was “inactive”. Consider `Cc1noc(C)c1NC(=O)N(C)C[C@H]1Oc2ccc(NC(=O)NC(C)C)cc2C(=O)N([C@H](C)CO)C[C@@H]1C`, for which the cytotoxicity call is “inactive”. Regarding `C[C@H](CO)N1C[C@H](C)[C@@H](CN(C)C(=O)CN2CCOCC2)Oc2ncc(C#C[C@@H](C)O)cc2C1=O`, the cytotoxicity call was “inactive”. With `COc1ccc(NC(=O)N(C)C[C@H]2OCCCC[C@H](C)Oc3ccc(NC(=O)Nc4ccc(C(F)(F)F)cc4)cc3C(=O)N([C@@H](C)CO)C[C@@H]2C)cc1` the entry was “inactive”; with `C[C@@H]1CN([C@@H](C)CO)C(=O)c2cc(NC(=O)C3CC3)ccc2O[C@H]1CN(C)C(=O)Nc1ccc2c(c1)OCO2`, “inactive”; with `Cc1ccccc1S(=O)(=O)N1C[C@H](O)COC[C@@H]2O[C@@H](CC(=O)N3CCN(C)CC3)CC[C@H]21`, “inactive”. Consider `C[C@@H]1CN([C@@H](C)CO)C(=O)Cc2cc(NC(=O)C3CCCCC3)ccc2O[C@@H]1CN(C)Cc1ccc(Cl)c(Cl)c1`, for which the cytotoxicity call is “active”. Regarding `C[C@@H]1CCCCO[C@H](CN(C)S(=O)(=O)c2ccc(F)cc2)[C@@H](C)CN([C@@H](C)CO)C(=O)c2cc(NC(=O)Nc3ccc(F)cc3)ccc2O1`, the cytotoxicity call is “inactive”. With `C[C@@H]1CCCCO[C@H](CN(C)C(=O)Nc2ccc3c(c2)OCO3)[C@H](C)CN([C@H](C)CO)C(=O)c2cc(NC(=O)c3ccccc3)ccc2O1` the entry was “inactive”; with `O=C(COC(=O)/C=C/c1cn(-c2ccccc2)nc1-c1ccc2c(c1)OCCO2)N[C@H]1CCS(=O)(=O)C1`, “inactive”; with `O=C(C[C@@H]1C=C[C@@H](NC(=O)Cc2ccccn2)[C@@H](CO)O1)NCCCN1CCOCC1`, “inactive”. Consider `C[C@@H]1CN([C@@H](C)CO)C(=O)c2cc(NC(=O)Nc3ccc(C(F)(F)F)cc3)ccc2O[C@H]1CN(C)S(=O)(=O)c1ccc(F)cc1`, for which the cytotoxicity call was “inactive”. With `CCOC(=O)c1ccc(N)cc1` the entry was “inactive”; with `Oc1cccc(c1)/C/1=C/2\CC/C(=C(\c3cccc(c3)O)c3ccc([nH]3)/C(=C\3/C=CC(=N3)/C(=C\3/C=CC1=N3)c1cccc(c1)O)c1cccc(c1)O)N2`, “active”; with `CCN1C(=O)[C@H]2[C@H](O)CS[C@H]2C1=O`, “inactive”. Turning to `Cn1cnc(S(=O)(=O)N2C[C@@H](O)COC[C@@H]3O[C@@H](CC(=O)NC4Cc5ccccc5C4)CC[C@H]32)c1`, the cytotoxicity call is “inactive”. Take `CC(C)CC#Cc1ccc2c(c1)O[C@H](CN(C)C(=O)c1ccccn1)[C@@H](C)CN([C@H](C)CO)S2(=O)=O`: the cytotoxicity call is “inactive”. Turning to `C[C@@H]1CN([C@@H](C)CO)C(=O)c2cccc(NC(=O)Nc3ccc(C(F)(F)F)cc3)c2O[C@@H]1CN(C)C(=O)NC1CCCCC1`, the cytotoxicity call is “inactive”. With `COc1ccc(C#Cc2ccc3c(c2)[C@]2(C(=O)N3)[C@H](C(=O)N3CCCCCCC3)[C@H]3C(=O)O[C@H](c4ccccc4)[C@H](c4ccccc4)N3[C@@H]2c2ccc(O)cc2)cc1` the entry was “inactive”. As for `CO[C@H]1CN(C)C(=O)c2ccc(NS(=O)(=O)CC(F)(F)F)cc2OC[C@H](C)N(C(=O)NC(C)C)C[C@H]1C`, the cytotoxicity call is “inactive”.

As to `Cc1ccc(S(=O)(=O)Nc2ccc3c(c2)C(=O)N([C@H](C)CO)C[C@H](C)[C@H](CN(C)Cc2ccc(-c4ccccc4)cc2)O3)cc1`, the cytotoxicity call was “active”.

Turning to `Cc1noc(C)c1S(=O)(=O)Nc1ccc2c(c1)C(=O)N([C@H](C)CO)C[C@H](C)[C@H](CN(C)S(C)(=O)=O)OCCCC[C@H](C)O2`, the cytotoxicity call is “inactive”.

Take `C[C@H]1CN([C@@H](C)CO)C(=O)c2cccc(NC(=O)Nc3cccc4ccccc34)c2O[C@@H]1CN(C)C(=O)Nc1ccccc1`: the cytotoxicity call is “active”. To `Cc1noc(C)c1NC(=O)Nc1ccc2c(c1)C(=O)N([C@@H](C)CO)C[C@H](C)[C@@H](CN(C)S(=O)(=O)c1ccc(Cl)cc1)OCCCC[C@@H](C)O2` belongs “inactive”; to `C[C@@H]1CCCCO[C@H](CN(C)C(=O)Nc2ccc3c(c2)OCO3)[C@@H](C)CN([C@H](C)CO)C(=O)c2cc(NC(=O)CCC(F)(F)F)ccc2O1`, “inactive”.

`C[C@@H]1CN([C@H](C)CO)C(=O)Cc2cc(NS(=O)(=O)c3cn(C)cn3)ccc2O[C@H]1CN(C)C(=O)Nc1ccc(F)cc1`: the cytotoxicity call is “inactive”. To `C[C@H]1CCCCO[C@H](CN(C)C(=O)Nc2cccc3ccccc23)[C@@H](C)CN([C@@H](C)CO)C(=O)c2cc(NS(=O)(=O)c3ccc(F)cc3)ccc2O1` belongs “active”.

As to `C=CCC[C@H](Cc1ccc(F)cc1)C(=O)O[C@@H](CNC(=O)[C@@H](CC=C)CC(=O)N[C@@H](CO)Cc1ccccc1)c1ccccc1`, the cytotoxicity call was “inactive”. For `CCCCCCCCCC[C@@H](O)[C@H]1C=C[C@@H]2C(=O)N(c3ccccc3)C(=O)[C@@H]2N1Nc1ccc([N+](=O)[O-])cc1`, the cytotoxicity call is “active”.

On to `C[C@H](CO)N1C[C@H](C)[C@H](CN(C)C(=O)Nc2cccc3ccccc23)OCCCC[C@H](C)Oc2ccc(NS(C)(=O)=O)cc2C1=O`, for which the cytotoxicity call is “inactive”. With `CC1(C)CC(=O)c2c(C(F)(F)F)nn(-c3ccc(C(N)=O)c(N[C@H]4CC[C@H](OC(=O)CN)CC4)c3)c2C1` the entry was “active”. For `CC(C)CC(=O)Nc1cncc(-c2ccc3[nH]nc(-c4nc5cncc(-c6cccc(F)c6)c5[nH]4)c3c2)c1`, the cytotoxicity call is “active”. `COc1ccc(S(=O)(=O)Nc2ccc3c(c2)CC(=O)N([C@H](C)CO)C[C@@H](C)[C@H](CN(C)Cc2ccc(Oc4ccccc4)cc2)O3)cc1`: the cytotoxicity call is “active”. `COc1ccc(S(=O)(=O)N(C)C[C@@H]2OCCCC[C@@H](C)Oc3ccc(NC(=O)Nc4ccccc4)cc3C(=O)N([C@H](C)CO)C[C@H]2C)cc1`: the cytotoxicity call was “inactive”.

As to `O=C1OCc2cc(-n3cnnn3)ccc21`, the cytotoxicity call is “inactive”. To `CO[C@@H](CN(C)S(=O)(=O)c1cccc(Cl)c1)[C@@H](C)CN([C@H](C)CO)S(=O)(=O)c1cccc(Cl)c1` belongs “inactive”; to `COc1ccccc1S(=O)(=O)N(C)C[C@H]1OCc2cn(nn2)CCCC(=O)N([C@H](C)CO)C[C@H]1C`, “inactive”; to `C[C@H]1CN([C@@H](C)CO)C(=O)c2cc(NC(=O)Nc3ccc(F)cc3)ccc2O[C@H]1CN(C)Cc1ccc(Cl)c(Cl)c1`, “inactive”.

For `C[C@H]1CCCCO[C@@H](CN(C)Cc2ccc(C(F)(F)F)cc2)[C@@H](C)CN([C@@H](C)CO)C(=O)c2cc(NC(=O)c3ccccc3)ccc2O1`, the cytotoxicity call is “active”.

Consider `Cc1noc(C)c1S(=O)(=O)Nc1ccc2c(c1)C(=O)N([C@@H](C)CO)C[C@H](C)[C@@H](CN(C)C(=O)Nc1ccccc1)OCCCC[C@@H](C)O2`, for which the cytotoxicity call was “inactive”. Regarding `Cc1ccsc1[C@@H](O)CN`, the cytotoxicity call is “inactive”. Take `C[C@@H]1CCCCO[C@@H](CN(C)Cc2ccc(C(F)(F)F)cc2)[C@H](C)CN([C@H](C)CO)C(=O)c2cc(NS(C)(=O)=O)ccc2O1`: the cytotoxicity call is “inactive”. Regarding `C[C@@H]1CN([C@@H](C)CO)C(=O)Cc2cc(NS(=O)(=O)c3ccccc3)ccc2O[C@@H]1CN(C)Cc1ccc(Cl)c(Cl)c1`, the cytotoxicity call was “active”.

As for `O=C(CCCCCCC(=O)Nc1ccc([C@H]2C[C@H](c3ccccc3)O[C@H](c3cccc(Oc4ccccc4)c3)O2)cc1)NO`, the cytotoxicity call is “inactive”.

Take `C[C@@H]1CN([C@H](C)CO)C(=O)Cc2cc(NS(=O)(=O)c3cccs3)ccc2O[C@@H]1CN(C)Cc1ccc(Cl)c(Cl)c1`: the cytotoxicity call was “active”.

With `C=CC[C@@H](CC(=O)N(CCO)Cc1ccccc1)C(=O)N[C@@H](COC(=O)[C@H](CC=C)Cc1ccc(F)cc1)Cc1c[nH]c2ccccc12`, the cytotoxicity call is “active”. Regarding `O=C(C[C@@H]1CC[C@@H]2[C@H](COC[C@@H](O)CN2S(=O)(=O)c2ccccc2)O1)N[C@@H]1CCN(Cc2ccccc2)C1`, the cytotoxicity call was “inactive”. `C[C@H](CO)N1C[C@H](C)[C@@H](CN(C)C(=O)Nc2ccccc2)Oc2ccc(NC(=O)Nc3ccc(C(F)(F)F)cc3)cc2CC1=O`: the cytotoxicity call was “inactive”. For the compound `C[C@@H]1CCCCO[C@@H](CN(C)C(=O)Nc2cccc3ccccc23)[C@@H](C)CN([C@@H](C)CO)C(=O)c2cc(NC(=O)C3CCCCC3)ccc2O1`, the cytotoxicity call is “active”.

For `C[C@H](CO)N1C[C@H](C)[C@H](CN(C)C(=O)C2CCC2)Oc2cc(C#Cc3ccncc3)ccc2S1(=O)=O`, the cytotoxicity call is “inactive”. With `C[C@@H]1CN([C@@H](C)CO)C(=O)Cc2cc(NC(=O)C3CCCCC3)ccc2O[C@H]1CN(C)Cc1ccc(Oc2ccccc2)cc1`, the cytotoxicity call is “inactive”.

On to `C=CCC[C@@H](Cc1ccc(F)cc1)C(=O)OC[C@H]1CCCN1C(=O)[C@@H](CC=C)CC(=O)N(CCO)Cc1ccccc1`, for which the cytotoxicity call was “inactive”. For the compound `Cc1noc(C)c1NC(=O)Nc1ccc2c(c1)C(=O)N([C@H](C)CO)C[C@@H](C)[C@H](CN(C)CC1CC1)OCCCC[C@@H](C)O2`, the cytotoxicity call is “inactive”. Consider `CC(C)NC(=O)N(C)C[C@@H]1Oc2c(NC(=O)NC3CCCCC3)cccc2C(=O)N([C@@H](C)CO)C[C@@H]1C`, for which the cytotoxicity call was “inactive”.

For `COc1ccc(S(=O)(=O)Nc2ccc3c(c2)C(=O)N([C@@H](C)CO)C[C@@H](C)[C@@H](CN(C)S(C)(=O)=O)O3)cc1`, the cytotoxicity call was “inactive”. As for `C[C@@H]1CCCCO[C@@H](CN(C)CC2CCCCC2)[C@H](C)CN([C@@H](C)CO)C(=O)c2cc(NC(=O)Nc3ccc(C(F)(F)F)cc3)ccc2O1`, the cytotoxicity call was “active”. With `COc1cccc(S(=O)(=O)N(C)C[C@@H]2OCc3cnnn3CCCC(=O)N([C@H](C)CO)C[C@@H]2C)c1` the entry was “inactive”.
